Data from PubChem BioAssay (NCATS).
Results filed as inconclusive are left out. Calls of active or inactive are those of the source. Unless noted, calls follow the shape of the dose curve; as a rule, active = well fitted curve in the direction sought with a large enough effect; inconclusive = small, poorly fitted or top-dose-only effect, or another doubt; inactive = no such curve, though single readings can be large; an effect the other way counts as inactive or inconclusive.

How the values were obtained:
[1] = biological target: M-phase phosphoprotein 8 (Homo sapiens) (UniProt Q99549); experiment: qHTS Validation Assay for Inhibitors for MPP8 Chromodomain Interactions with Methylated Histone Tails (AID 488949); also: nearly all actives have a fitted effect of over 55% in size; also: potency is read from the fitted curve at half-maximal effect
How it was run: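 Disruption of the preformed MPP8–trimethyl-H3K9 peptide complex (both 50 nM, 30 min, RT) is measured after 30 min compound exposure, using AlphaScreen proximity beads; aurintricarboxylic acid titration serves as plate control.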

[2] = biological target: Methanococcus maripaludis chaperonin (MmCpn) (UniProt Q6LX38); experiment: High-Throughput Screening for Modulators of Cytosolic Chaperonin Activity: MmCpn Primary Screen (AID 488978);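 also: 50 nM MmCpn enzyme hydrolysing 30 µM ATP at 37 °C; 0% is about no effect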
How it was run: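 Measures ATPase turnover of the M. maripaludis chaperonin (50 nM final) against 30 uM ATP over 10 min at 37C, with compound added 5 min beforehand at room temperature. ADP is quantified by HTRF immunodetection.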

[3] = biological target: Transient receptor potential cation channel subfamily V member 1 (Homo sapiens) (UniProt Q8NER1); experiment: HTS Assay for Compounds that Act as Enhancers of the Vanilloid Receptor 1 (AID 488979); also: 0% is about no effect
How it was run: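 Calcium influx kinetics via Fluo-8 (480/520 nm) in TRPV1-expressing cells, 2000/well cultured overnight at 35.5C. Compound-alone read 3 min (agonist phase), followed by EC20 capsaicin challenge for 2 min (enhancer phase).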

[4] = biological target: Thyrotropin receptor (Homo sapiens) (UniProt P16473); experiment: qHTS Assay for Antagonists of the Thyroid Stimulating Hormone Receptor (AID 488980); also: series mostly up to about 58 µM; 0% is about no effect
How it was run: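 Cells expressing human TSHR (HEK293) are dispensed in HBSS/HEPES containing 70 uM RO 20-1724, compound is added, then TSH at EC80 (4 nM final). Antibody in lysis buffer follows, 30 minutes at room temperature before HTRF detection.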

[5] = biological target: D(1A) dopamine receptor (Homo sapiens) (UniProt P21728); experiment: HTS Assay for Allosteric Agonists of the Human D1 Dopamine Receptor: Primary Screen for Agonists (AID 488981); also: 0% is about no effect
How it was run: (§1)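 Calcium flux in an inducible, force-coupled HEK293 Trex D1 line (overnight at 30 C): agonist mode is the 180 s kinetic read after compound; potentiator mode is the following 180 s read after dopamine at EC20.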

[6] = biological target: D(1A) dopamine receptor (Homo sapiens) (UniProt P21728); experiment: HTS Assay for Allosteric Agonists of the Human D1 Dopamine Receptor: Primary Screen for Potentiators (AID 488982); also: 0% is about no effect
How it was run: as §1

[7] = biological target: D(1A) dopamine receptor (Homo sapiens) (UniProt P21728); experiment: HTS Assay for Allosteric Agonists of the Human D1 Dopamine Receptor: Primary Screen for Antagonists (AID 488983);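 also: calcium flux response to an EC80 dopamine challenge measured with no-wash dye; nearly all actives have a fitted effect of over 65% in size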; also: potency is read from the fitted curve at half-maximal effect
How it was run: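 Calcium flux readout, no-wash dye, inducible HEK293 T-REx D1 line (force-coupled). Compound added after 10 s baseline, 180 s kinetic read; then dopamine at EC80, further 180 s read.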

[8] = biological target: ATPase family AAA domain-containing protein 5 (Homo sapiens) (UniProt Q96QE3); experiment: Validation screen for small molecules that inhibit ELG1-dependent DNA repair in human embryonic kidney (HEK293T) cells expressing luciferase-tagged ELG1 (AID 493107);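 also: cells co-treated with the DNA-damaging agent 5-fluorouridine alongside compound; series mostly up to about 46 µM; % is scaled to controls: 0 for no effect and ±100 for the full control effect; inhibitors lower the ELG1-luciferase luminescence signal; nearly all actives have a fitted effect of over 70% in size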
How it was run: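 ELG1-luciferase HEK293T reporter; 5-fluorouridine + compound/DMSO, 16 hr, 37 °C, 5% CO2; ONE-Glo 30 min RT; luminescence read, qHTS format.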

[9] = biological target: Thyrotropin-releasing hormone receptor (Homo sapiens) (UniProt P34981); experiment: qHTS for Small Molecule Agonists and Allosteric Enhancers of Human TRH Receptor: Validation Screen for Agonists (AID 493127;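 active = calcium activation more than 3 SD above the typical response in the agonist read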;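 also: intracellular calcium rise by fluo-8 fluorescence before TRH EC20 addition; 0% is about no effect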); conditions: TRH receptor agonist cell assay; at 2 µM; stronger effect = higher value
How it was run: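 Read-out: intracellular calcium release measured kinetically by FDSS (fluo-8, ex 480/em 530 nm), 1 reading/s after a 10-cycle baseline. TRHR cells, 2000/well, cultured 18 h at 33.5C, dye-loaded at room temp. Compound-evoked positive calcium signal flags agonists.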

[10] = Nrf2 qHTS screen for inhibitors: Validation (AID 493153; active = well fitted inhibition curve with a large enough effect in the main read-out, with a control signal flat, not every such curve was filed as active); conditions: Potency: luciferase luminescence; viability change: measured here: cytotoxicity max response
How it was run: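 Concentration-response test in A549 ARE_Fluc reporter cells (5% FBS OPTI-MEM), compound exposure 18-24 h at 37°C, 5% CO2. Cell viability measured first by CellTiter-Fluor fluorescence; ARE-driven luciferase luminescence then measured as Nrf2 activity.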

[11] = qHTS for Inhibitors of Cell Surface uPA Generation: Validation Assay (AID 493164);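 also: RAW 264.7 macrophage cells exposed to compound for 18 h; 0% is about no effect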
How it was run: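 Compounds are titrated over seven points (2.45 nM–38.3 uM final) onto pre-plated RAW 264.7 cells and incubated for 18 h. Retained intracellular ATP, measured with ATP-Lite, indicates blocked lethal factor entry.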

[12] = biological target: Galactokinase (Homo sapiens) (UniProt P51570); experiment: qHTS Validation Assay for Inhibitors of Human Galactokinase (GALK) (AID 493189); also: 0% is about no effect
How it was run: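 Compounds were pin-transferred into ATP buffer, then GALK-galactose mix was added (final 5 nM enzyme, 100 uM galactose, 35 uM ATP). After 1 h at room temperature, remaining ATP was measured luminescently.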

[13] = Validation screen for small molecules that induce DNA re-replication in SW480 colon adenocarcinoma cells (AID 504364); also: 0% is about no effect
How it was run: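 Read-out: total Hoechst intensity of nuclei by fluorescence scanning imager; hits raise the fraction of nuclei with elevated DNA content. Cells received compound for 48 hr at 37 C before a 40 min stain.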

[14] = biological target: Peptidyl-prolyl cis-trans isomerase NIMA-interacting 1 (Homo sapiens) (UniProt Q13526); experiment: qHTS Validation Assay to Find Inhibitors of Pin1 (AID 504536; active = well fitted inhibition curve with a large enough effect in the polarisation, with a control signal flat, not every such curve was filed as active; the % refers to the polarisation;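 also: 0% = full Pin1 enzyme wells and -100% = no-enzyme wells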)
How it was run: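 Fluorescence polarization competition: compounds (titration) displace HiFluor-488-labeled Pin1-1b peptide from Pin1 (0.3 uM final) in pH 7.5 HEPES buffer with DTT, 10 min at room temperature; %Activity normalized to no-enzyme wells, curves fitted.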

[15] = biological target: Phosphoglycerate kinase, glycosomal (Trypanosoma brucei brucei) (UniProt P07378); experiment: qHTS Validation Assay to Find Inhibitors of Phosphoglycerate Kinase (AID 504547);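 also: control wells lack PGK and mark full inhibition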
How it was run: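 Luminescence end-point (Kinase-Glo Plus, 10 min) after a 60 min room-temperature coupled reaction. GAPDH at 100nM final supplies 1,3-BPG to PGK. Buffer: 100mM TEA pH 7.6, 5mM MgCl2, 0.01% Tween-20. Wells lacking PGK served as controls.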

[16] = biological target: phosphoglycerate mutase (Leishmania major) (UniProt Q4Q090); experiment: qHTS Validation Assay to Find Inhibitors of Phosphoglycerate Mutase (AID 504548);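 also: end-point luminescence from Kinase-GloPlus after the PGAM reaction; series mostly up to about 58 µM; % is scaled to controls: 0 for no effect and ±100 for the full control effect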
How it was run: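 L. major PGAM (1.25nM final) was added to substrate buffer and pinned compound, incubated 45 minutes at room temperature, then Kinase-GloPlus added; luminescence read after 10 minutes. Buffer: 100 mM TEA pH 7.6, 5 mM MgCl2, 0.01% Tween-20.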

[17] = biological target: Ubiquitin carboxyl-terminal hydrolase 1 (Homo sapiens) (UniProt O94782); experiment: Inhibitors of USP1/UAF1: Pilot qHTS (AID 504865); also: nearly all actives have a fitted effect of over 35% in size; also: potency is read from the fitted curve at half-maximal effect
How it was run: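 Kinetic fluorescence assay: 1nM USP1/UAF1, 15 min compound preincubation, then 150nM Ub-Rho; 480/540 nm.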

[18] = biological target: Chromobox protein homolog 1 (Homo sapiens) (UniProt P83916); experiment: qHTS Validation Assay for Inhibitors of HP1-beta Chromodomain Interactions with Methylated Histone Tails (AID 488953); also: nearly all actives have a fitted effect of over 50% in size; also: potency is read from the fitted curve at half-maximal effect
How it was run: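 AlphaScreen proximity readout: streptavidin donor and Ni-chelate acceptor beads, 10 ug/mL final, 30 min dark, RT. Complex of 50 nM HP1-beta and 50 nM b-H3(1-18)K9me3 formed 30 min, then compound-treated 30 min; PBS pH 7.4/0.01% Tween-20.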

[19] = biological target: ATP-dependent 6-phosphofructokinase (Trypanosoma brucei brucei) (UniProt O15648); experiment: qHTS Assay to Find Inhibitors of T. brucei phosphofructokinase: hit validation (AID 492961);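 also: luminescence reports ADP formed as PFK phosphorylates fructose-6-phosphate with ATP; series mostly up to about 51 µM; % is scaled to controls: 0 for no effect and ±100 for the full control effect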
How it was run: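 Measures ADP output of PFK (1.25 nM) at 0.1 mM ATP, 0.5 mM F6P, pH 8.0 TEA buffer with 5 mM MgCl2. No-enzyme wells define full inhibition; uninhibited enzyme wells define zero.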

[20] = Validation screen for small molecules that induce genotoxicity in human embryonic kidney (HEK293T) cells expressing luciferase-tagged ELG1 (AID 493106); also: 0% is about no effect
How it was run: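 qHTS format; 2,000 HEK293T ELG1-luc cells/well; 23 nL compound via pin tool; 16 hr, 37 °C/5% CO2; ONE-Glo, 30 min RT; luminescence read.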

Transient receptor potential cation channel subfamily V member 1 (Homo sapiens), sequence (Q8NER1 whole entry, looked up): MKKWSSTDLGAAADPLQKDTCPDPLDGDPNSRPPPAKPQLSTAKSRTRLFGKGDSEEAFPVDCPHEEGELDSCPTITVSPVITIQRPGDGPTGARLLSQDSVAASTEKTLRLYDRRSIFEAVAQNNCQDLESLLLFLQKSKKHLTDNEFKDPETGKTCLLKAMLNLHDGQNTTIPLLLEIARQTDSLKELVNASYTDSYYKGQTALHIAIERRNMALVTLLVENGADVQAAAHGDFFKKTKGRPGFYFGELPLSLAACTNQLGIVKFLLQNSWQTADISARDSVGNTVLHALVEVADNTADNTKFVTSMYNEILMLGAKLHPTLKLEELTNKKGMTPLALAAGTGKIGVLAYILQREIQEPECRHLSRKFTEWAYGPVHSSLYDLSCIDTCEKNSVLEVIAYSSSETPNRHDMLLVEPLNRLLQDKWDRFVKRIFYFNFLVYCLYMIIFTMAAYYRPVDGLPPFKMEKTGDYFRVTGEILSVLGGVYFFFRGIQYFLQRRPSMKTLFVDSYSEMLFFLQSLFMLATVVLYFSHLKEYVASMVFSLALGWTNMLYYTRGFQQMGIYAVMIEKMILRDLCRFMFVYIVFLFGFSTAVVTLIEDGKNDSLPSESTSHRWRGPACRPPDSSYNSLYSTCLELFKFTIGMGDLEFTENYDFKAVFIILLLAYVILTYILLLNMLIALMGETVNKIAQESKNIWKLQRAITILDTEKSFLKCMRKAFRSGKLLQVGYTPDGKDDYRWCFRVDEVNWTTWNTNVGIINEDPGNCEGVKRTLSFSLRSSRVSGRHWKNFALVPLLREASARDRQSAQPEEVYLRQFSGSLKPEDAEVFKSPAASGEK
Phosphoglycerate kinase, glycosomal (Trypanosoma brucei brucei), sequence (P07378 whole entry, looked up): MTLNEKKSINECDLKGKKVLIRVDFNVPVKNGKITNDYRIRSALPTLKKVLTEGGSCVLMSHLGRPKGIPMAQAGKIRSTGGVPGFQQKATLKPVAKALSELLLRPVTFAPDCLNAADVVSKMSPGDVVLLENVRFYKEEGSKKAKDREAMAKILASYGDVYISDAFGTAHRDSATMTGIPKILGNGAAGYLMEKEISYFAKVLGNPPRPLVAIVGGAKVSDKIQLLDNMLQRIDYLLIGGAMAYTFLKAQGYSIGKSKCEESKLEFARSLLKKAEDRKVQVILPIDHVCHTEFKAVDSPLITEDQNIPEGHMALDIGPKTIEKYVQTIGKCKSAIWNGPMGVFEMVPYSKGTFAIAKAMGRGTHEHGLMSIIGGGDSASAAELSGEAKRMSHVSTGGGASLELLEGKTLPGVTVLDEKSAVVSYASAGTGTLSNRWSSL
ATPase family AAA domain-containing protein 5 (Homo sapiens), sequence (Q96QE3 whole entry, looked up, the tested form may be a part): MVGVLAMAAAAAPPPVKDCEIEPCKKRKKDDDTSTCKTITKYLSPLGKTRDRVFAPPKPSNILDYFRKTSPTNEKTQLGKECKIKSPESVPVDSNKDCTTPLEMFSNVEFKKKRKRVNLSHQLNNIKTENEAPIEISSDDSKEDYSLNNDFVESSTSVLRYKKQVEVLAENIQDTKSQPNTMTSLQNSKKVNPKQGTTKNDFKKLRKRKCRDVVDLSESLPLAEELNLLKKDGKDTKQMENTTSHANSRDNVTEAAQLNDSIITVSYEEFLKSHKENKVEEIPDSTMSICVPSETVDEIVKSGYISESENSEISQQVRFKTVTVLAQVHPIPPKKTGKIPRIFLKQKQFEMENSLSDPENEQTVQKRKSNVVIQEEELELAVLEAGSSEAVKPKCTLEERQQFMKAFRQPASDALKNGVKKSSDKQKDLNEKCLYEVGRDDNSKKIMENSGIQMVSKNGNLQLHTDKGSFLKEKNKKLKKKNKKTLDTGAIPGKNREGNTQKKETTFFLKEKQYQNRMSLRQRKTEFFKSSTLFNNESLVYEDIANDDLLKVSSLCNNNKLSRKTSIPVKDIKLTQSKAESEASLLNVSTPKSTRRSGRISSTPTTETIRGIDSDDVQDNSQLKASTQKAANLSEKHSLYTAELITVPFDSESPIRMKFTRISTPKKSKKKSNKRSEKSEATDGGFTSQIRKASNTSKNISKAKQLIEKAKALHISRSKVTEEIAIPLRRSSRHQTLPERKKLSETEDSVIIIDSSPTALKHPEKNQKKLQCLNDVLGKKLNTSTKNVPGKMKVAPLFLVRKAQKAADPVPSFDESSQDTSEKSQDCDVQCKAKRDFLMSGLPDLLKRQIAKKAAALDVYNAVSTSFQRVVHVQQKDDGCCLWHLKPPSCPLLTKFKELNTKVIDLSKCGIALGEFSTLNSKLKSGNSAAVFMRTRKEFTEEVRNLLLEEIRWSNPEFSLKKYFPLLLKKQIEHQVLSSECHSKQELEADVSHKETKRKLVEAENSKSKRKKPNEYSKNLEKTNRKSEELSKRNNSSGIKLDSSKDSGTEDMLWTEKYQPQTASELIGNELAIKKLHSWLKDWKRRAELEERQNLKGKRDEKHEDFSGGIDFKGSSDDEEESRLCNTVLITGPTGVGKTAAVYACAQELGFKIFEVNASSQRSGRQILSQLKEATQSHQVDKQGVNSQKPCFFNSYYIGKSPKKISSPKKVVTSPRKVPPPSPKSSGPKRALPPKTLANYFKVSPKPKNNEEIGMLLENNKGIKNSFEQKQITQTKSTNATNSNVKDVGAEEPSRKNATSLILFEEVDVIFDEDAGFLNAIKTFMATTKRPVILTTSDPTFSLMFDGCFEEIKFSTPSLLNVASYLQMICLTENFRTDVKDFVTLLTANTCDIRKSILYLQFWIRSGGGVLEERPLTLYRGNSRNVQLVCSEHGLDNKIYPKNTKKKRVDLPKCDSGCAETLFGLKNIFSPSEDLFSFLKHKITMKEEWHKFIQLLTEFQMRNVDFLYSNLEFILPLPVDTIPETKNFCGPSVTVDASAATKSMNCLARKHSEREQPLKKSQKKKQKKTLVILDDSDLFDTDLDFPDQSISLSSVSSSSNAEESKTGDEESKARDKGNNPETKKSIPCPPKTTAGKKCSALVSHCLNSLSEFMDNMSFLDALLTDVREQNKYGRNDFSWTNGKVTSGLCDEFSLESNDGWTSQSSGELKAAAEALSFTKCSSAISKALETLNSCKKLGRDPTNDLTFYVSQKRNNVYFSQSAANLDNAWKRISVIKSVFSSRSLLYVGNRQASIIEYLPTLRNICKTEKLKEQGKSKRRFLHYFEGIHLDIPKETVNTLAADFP
ATP-dependent 6-phosphofructokinase (Trypanosoma brucei brucei), sequence (O15648 whole entry, looked up): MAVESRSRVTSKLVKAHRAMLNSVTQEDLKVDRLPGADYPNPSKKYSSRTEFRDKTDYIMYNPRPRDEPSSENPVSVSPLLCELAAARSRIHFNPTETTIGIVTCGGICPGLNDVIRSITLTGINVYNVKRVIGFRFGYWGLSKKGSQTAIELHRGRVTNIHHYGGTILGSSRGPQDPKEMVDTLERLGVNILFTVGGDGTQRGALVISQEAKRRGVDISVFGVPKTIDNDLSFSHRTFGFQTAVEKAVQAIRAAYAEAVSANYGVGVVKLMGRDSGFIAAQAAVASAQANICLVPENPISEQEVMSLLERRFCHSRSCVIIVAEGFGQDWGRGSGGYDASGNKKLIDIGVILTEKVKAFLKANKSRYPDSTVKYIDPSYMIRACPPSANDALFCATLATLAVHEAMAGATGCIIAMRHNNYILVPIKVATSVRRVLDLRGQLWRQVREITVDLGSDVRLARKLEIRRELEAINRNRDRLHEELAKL
D(1A) dopamine receptor (Homo sapiens), sequence (P21728 whole entry, looked up): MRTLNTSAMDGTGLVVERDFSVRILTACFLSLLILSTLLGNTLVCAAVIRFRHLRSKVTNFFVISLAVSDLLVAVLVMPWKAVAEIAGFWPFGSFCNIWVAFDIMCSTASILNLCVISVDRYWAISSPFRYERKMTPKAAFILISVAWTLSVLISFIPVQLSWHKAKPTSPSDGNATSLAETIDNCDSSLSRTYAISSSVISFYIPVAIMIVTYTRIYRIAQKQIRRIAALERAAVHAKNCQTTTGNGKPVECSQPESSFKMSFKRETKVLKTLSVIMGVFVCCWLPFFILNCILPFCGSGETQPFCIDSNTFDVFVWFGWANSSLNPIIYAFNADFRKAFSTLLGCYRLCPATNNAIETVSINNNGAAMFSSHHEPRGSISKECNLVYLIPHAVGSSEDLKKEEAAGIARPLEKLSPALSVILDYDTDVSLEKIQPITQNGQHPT
phosphoglycerate mutase (Leishmania major), sequence (Q4Q090 1-553): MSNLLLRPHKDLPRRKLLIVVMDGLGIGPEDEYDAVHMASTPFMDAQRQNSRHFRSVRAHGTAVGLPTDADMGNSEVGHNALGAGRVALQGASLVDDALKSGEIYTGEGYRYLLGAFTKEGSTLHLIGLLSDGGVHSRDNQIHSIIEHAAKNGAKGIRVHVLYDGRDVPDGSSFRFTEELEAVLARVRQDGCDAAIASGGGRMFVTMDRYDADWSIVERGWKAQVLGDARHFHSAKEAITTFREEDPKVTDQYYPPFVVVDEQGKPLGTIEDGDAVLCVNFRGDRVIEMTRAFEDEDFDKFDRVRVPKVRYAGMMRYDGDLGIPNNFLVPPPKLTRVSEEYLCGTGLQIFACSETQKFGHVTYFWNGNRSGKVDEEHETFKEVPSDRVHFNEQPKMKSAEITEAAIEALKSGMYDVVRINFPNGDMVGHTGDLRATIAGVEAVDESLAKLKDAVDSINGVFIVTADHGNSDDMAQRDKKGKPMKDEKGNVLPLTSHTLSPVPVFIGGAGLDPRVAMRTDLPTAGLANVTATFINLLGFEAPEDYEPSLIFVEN
Thyrotropin-releasing hormone receptor (Homo sapiens), sequence (P34981 whole entry, looked up): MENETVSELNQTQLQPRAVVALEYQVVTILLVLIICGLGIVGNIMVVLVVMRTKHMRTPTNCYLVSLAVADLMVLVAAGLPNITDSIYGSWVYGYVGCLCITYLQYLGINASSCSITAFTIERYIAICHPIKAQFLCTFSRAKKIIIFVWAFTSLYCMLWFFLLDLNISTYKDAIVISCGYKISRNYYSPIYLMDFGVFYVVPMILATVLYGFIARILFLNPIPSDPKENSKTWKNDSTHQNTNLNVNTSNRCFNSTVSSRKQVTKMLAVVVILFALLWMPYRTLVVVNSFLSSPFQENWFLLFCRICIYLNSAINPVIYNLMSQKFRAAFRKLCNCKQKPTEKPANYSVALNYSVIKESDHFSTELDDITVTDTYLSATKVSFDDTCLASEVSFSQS

CCc1c(C)[nH]c2c1C(=O)C(CN1CCOCC1)CC2 (stereo not given)
1.73%: viability change [10]
inactive: Potency [1] | outcome [2] | outcome [3] | outcome [4] | Potency [5] | Potency [6] | Potency [8] | activation [9] 0.75% | Potency [10] | outcome [11] | outcome [12] | outcome [13] | outcome [14] | outcome [15] | outcome [16] | Potency [17]
active: Potency [7] 14.1 µM

OCCN1CCN(CC/C=C2/c3ccccc3Sc3ccc(C(F)(F)F)cc32)CC1
-4.74%: viability change [10]
active: Potency [1] 25.1 µM | Potency [18] 35.5 µM | Potency [17] 56.2 µM
inactive: outcome [2] | outcome [4] | Potency [6] | outcome [19] | Potency [20] | activation [9] 1.19% | Potency [10] | outcome [11] | outcome [12] | outcome [13] | outcome [14] | outcome [15] | outcome [16]

CN1C(=O)CC[C@H]1c1cccnc1
0.268%: viability change [10]
inactive: Potency [1] | Potency [18] | outcome [2] | Potency [5] | Potency [6] | Potency [7] | Potency [20] | Potency [10] | outcome [11] | outcome [14] | outcome [15] | outcome [16] | Potency [17]

CCOC(=O)c1cnc2c(cnn2CC)c1NN=C(C)C
inactive: Potency [1] | Potency [18] | outcome [2] | outcome [3] | Potency [6] | Potency [7] | outcome [19] | Potency [8] | activation [9] -4.75% | Potency [10] | outcome [11] | outcome [12] | outcome [13] | outcome [14] | outcome [15] | outcome [16] | Potency [17]
-1.57%: viability change [10]

C[C@]12CCC(=O)C=C1CC[C@@H]1[C@@H]2C(=O)C[C@@]2(C)[C@H]1CC[C@]2(O)C(=O)CO
inactive: Potency [1] | outcome [2] | outcome [3] | outcome [4] | Potency [5] | Potency [6] | Potency [7] | Potency [20] | activation [9] -0.125% | Potency [10] | outcome [11] | outcome [12] | outcome [13] | outcome [14] | outcome [15] | outcome [16] | Potency [17]
8.98%: viability change [10]

CN(C)CCN(Cc1cccs1)c1ccccn1
inactive: Potency [1] | Potency [18] | outcome [2] | outcome [4] | Potency [5] | Potency [6] | Potency [7] | outcome [19] | outcome [11] | outcome [12] | outcome [13] | outcome [14] | outcome [15] | outcome [16] | Potency [17]

CCCCCCCC/C=C\CCCCCCCC(=O)NCc1ccc(O)c(OC)c1
inactive: Potency [1] | Potency [18] | outcome [2] | Potency [5] | Potency [7] | outcome [19] | Potency [20] | Potency [8] | Potency [10] | outcome [11] | outcome [14] | outcome [15] | outcome [16]
-10.2%: viability change [10]

CCCC(C(=O)OCCN(CC)CC)(c1ccccc1)c1ccccc1
inactive: Potency [1] | outcome [2] | outcome [3] | outcome [4] | Potency [5] | Potency [6] | Potency [7] | outcome [19] | activation [9] -7.5% | outcome [11] | outcome [12] | outcome [13] | outcome [14] | outcome [15] | outcome [16] | Potency [17]
